Data reported in PubChem BioAssay (NCI).
The panel holds about 83,000 compounds, 20% with a hit somewhere; the sample as a whole holds those more often.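 The test compound was applied at a single concentration to cells in 96-well plates for 48 hours, and percent growth was recorded.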 Values without a mark were called inactive. Activity calls are given as the source filed them. How the source made its calls: active means growth percent below 10; inactive means the rest.

Tests used:
Assay in all cases: NCI-60 one-dose screen, 48 h (100 = growth as untreated, 0 = no growth, -100 = all killed)
Settings in all cases: 10 µM unless noted
DU-145 prostate = system: DU-145 prostate
K-562 leukemia = system: K-562 leukemia
MALME-3M melanoma = system: MALME-3M melanoma
MDA-MB-231 breast = system: MDA-MB-231 breast
RXF 393 renal = system: RXF 393 renal
SF-268 CNS = system: SF-268 CNS
SF-295 CNS = system: SF-295 CNS
SF-539 CNS = system: SF-539 CNS
UACC-257 melanoma = system: UACC-257 melanoma
M14 melanoma = system: M14 melanoma
HCT-15 colon = system: HCT-15 colon
HT29 colon = system: HT29 colon
SNB-75 CNS = system: SNB-75 CNS
SNB-19 CNS = system: SNB-19 CNS
U251 CNS = system: U251 CNS
PC-3 prostate = system: PC-3 prostate
SK-MEL-5 melanoma = system: SK-MEL-5 melanoma
UACC-62 melanoma = system: UACC-62 melanoma
LOX IMVI melanoma = system: LOX IMVI melanoma
SK-MEL-28 melanoma = system: SK-MEL-28 melanoma

Row | Structure (SMILES) | growth (DU-145 prostate) | growth (K-562 leukemia) | growth (MALME-3M melanoma) | growth (MDA-MB-231 breast) | growth (RXF 393 renal) | growth (SF-268 CNS) | growth (SF-295 CNS) | growth (SF-539 CNS) | growth (UACC-257 melanoma) | growth (M14 melanoma) | growth (HCT-15 colon) | growth (HT29 colon) | growth (SNB-75 CNS) | growth (SNB-19 CNS) | growth (U251 CNS) | growth (PC-3 prostate) | growth (SK-MEL-5 melanoma) | growth (UACC-62 melanoma) | growth (LOX IMVI melanoma) | growth (SK-MEL-28 melanoma)
1 | [N-]=[N+]=NCc1cccc(/C(O)=C/C(=O)C(=O)O)c1 | 92.1% | 110% | 91.5% | 88.4% | 24.6% | 91.5% | 143% | 100% | 100% | 118% | 113% | 83.9% | 73.6% | 101% | 103% | 97.3% | 106% | 92.4% | 92.6% | 82.1%
2 | C/C=C(/C(=C/C)c1ccc(O)cc1)c1ccc(O)cc1 | 28.2% | 22.8% | 23.1% | 49.1% | 8.39% (active) | 45.6% | 12% | -3.67% (active) | 53.9% | 15.4% | 31.7% | 38.6% | 9.32% (active) | 34.6% | 32.8% | 46.2% | 5.64% (active) | 31.2% | 39.1% | 52.4%
3 | COc1cc(/C=C/C(=O)CC(=O)/C=C/c2ccc(OC(=O)C3C4CC5CC(C4)CC3C5)c(OC)c2)ccc1OC(=O)C1C2CC3CC(C2)CC1C3 (stereo not given) | 120% | 95.1% | 78.4% | 116% | 110% | 104% | 98.9% | 108% | 102% | 105% | 135% | 105% | 107% | 106% | 111% | 82.8% | 110% | 114% | 108% | 131%
4 | CSc1nc2nc3c(c(-c4ccc(C)cc4)c2c(=O)[nH]1)CN(C)C/C3=C\c1ccc(C)cc1 | 99.4% | 103% | 120% | 86.3% | 109% | 90.9% | 111% | 124% | 79.7% | 104% | 116% | 103% | 93% | 97.3% | 91.2% | 98.5% | 77.1% | 93.8% | 90% | 111%
5 | Cc1cc(=O)oc2cc(OCCn3c(C)nn(-c4ccc(Cl)cc4)c3=O)ccc12 | 21.6% | 16.3% | 32.9% | 47.5% | 37.4% | 50.3% | 14% | 29.5% | 22.5% | 14.7% | 17.7% | 0.696% (active) | 20.4% | 54.5% | 31.4% | 48.5% | 10.8% | 43.3% | 48% | 40.8%
6 | COc1cccc(/C=N/Nc2nc3ccccc3s2)c1OC | 98.3% | 50.9% | 90.4% | 86.3% | 97.9% | 72.7% | 85.4% | 74.2% | 96.4% | 91.1% | 43.1% | 61.1% | 86.5% | 83.9% | 49.1% | 46.3% | 52.6% | 66.7% | 47.6% | 97.8%
7 | Cc1ccc(-c2csc(N)n2)cc1 | 123% | 94.4% | 124% | 96.6% | 110% | 101% | 110% | 102% | 79.9% | 102% | 99.9% | 93.6% | 93.2% | 98.1% | 92.9% | 91.2% | 97.1% | 99% | 101% | 110%
8 | CS(=O)(=O)N1CCN(Cc2cc3nc(-c4cccc5[nH]ncc45)nc(N4CCOCC4)c3s2)CC1 (tested in a mixture with another compound) | 21.3% | 58.5% | -15.2% (active) | 42.9% | -34.2% (active) | 31.4% | 1.83% (active) | 3.67% (active) | 20% | 25% | 14.2% | 9.57% (active) | -3.36% (active) | 28% | 30.5% | 6.61% (active) | -0.161% (active) | -13.5% (active) | 18.8% | 10.6%
9 | CCC(C)C1NC(=O)C(CCNCS(=O)(=O)O)NC(=O)C(NC(=O)C(CCNCS(=O)(=O)O)NC(=O)C(NC(=O)C(CCNCS(=O)(=O)O)NC(=O)CCCCC(C)C)C(C)O)CCNC(=O)C(C(C)O)NC(=O)C(CCNCS(=O)(=O)O)NC(=O)C(CCNCS(=O)(=O)O)NC(=O)C(C(C)CC)NC1=O (stereo not given) | 117% | 20.2% | 48.9% | 51.9% | 47.4% | 72.9% | 86.6% | 27.3% | 84.3% | 34.7% | 99.6% | 17.3% | 48.5% | 54.9% | 33.3% | 61.6% | 4.4% (active) | 47.5% | 48.8% | 49.8%
10 | CCCCCCCC[Si](OCC)(OCC)OCC | 105% | 99.2% | 91.6% | 104% | 104% | 104% | 111% | 98.8% | 114% | 98.7% | 107% | 103% | 85.2% | 100% | 98.9% | 91.5% | 111% | 104% | 103% | 104%
11 | CCOc1cc(/C=C/C(=O)C(C(=O)/C=C/c2ccc(OC(=O)CNc3nnc(C)s3)c(OCC)c2)C(=O)CNc2nnc(C)s2)ccc1OC(=O)CNc1nnc(C)s1 | -68.7% (active) | -41.8% (active) | -20.8% (active) | -36.9% (active) | -78.5% (active) | -16.4% (active) | -24.7% (active) | -54.5% (active) | 15.3% | -26.3% (active) | -60.1% (active) | -100% (active) | -15.8% (active) | 32.4% | -61.4% (active) | -27.9% (active) | -83.4% (active) | -88.7% (active) | -100% (active) | -68.5% (active)
12 | COc1ccc2c(c1)[n+](=O)c(C(=O)/C=C/c1cc(OC)c(OC)c(OC)c1)c(C)n2[O-] | 47.6% | 35.4% | 91.8% | 67.9% | 48.6% | 56.3% | 87.5% | 81.9% | 80.5% | 80.1% | 49.2% | 85.2% | 62.2% | 67.1% | 55.6% | 59.9% | 50.8% | 64.7% | 55.1% | 69.1%
13 | CN(C)c1ccc(-n2nc3ccccc3n2)cc1 | 101% | 70.1% | 117% | 85.4% | 98.9% | 127% | 82.7% | 86.1% | 101% | 92.2% | 108% | 111% | 108% | 98.6% | 95.5% | 101% | 75.2% | 81.1% | 93.8% | 126%
14 | NS(=O)(=O)c1cc(C2(O)NC(=O)c3ccccc32)ccc1Cl (stereo not given) | 116% | 111% | 95.4% | 112% | 109% | 109% | 103% | 97.7% | 112% | 104% | 104% | 98.4% | 91.4% | 104% | 103% | 91.7% | 115% | 103% | 98.8% | 116%
15 | CCOC(=O)C(Br)=P(c1ccccc1)(c1ccccc1)c1ccccc1 | 124% | 105% | 94.3% | 92.6% | 79.9% | 120% | 110% | 101% | 98.9% | 111% | 102% | 106% | 118% | 114% | 87.7% | 99.9% | 87.6% | 92.8% | 101% | 107%
16 | c1ccc(-c2n(Cc3ccc4ccccc4c3)cc[n+]2Cc2ccc3ccccc3c2)cc1 | 4.64% (active) | -36.7% (active) | -67.8% (active) | -82.7% (active) | -84.7% (active) | -58.2% (active) | -51% (active) | -34.7% (active) | -57.1% (active) | -60.5% (active) | 15.2% | -83.8% (active) | -29.5% (active) | -32.4% (active) | -93.5% (active) | -58.8% (active) | -98.4% (active) | -80% (active) | -92.5% (active) | -84.2% (active)
